Reference: the OligoGym collection

The sequences below were run against PRODH2 (assay: pooled miR-30 sensor sort-seq; sequence = guide strand). Conditions: shRNA.

**Q.** For TTGAAAATACGGTTCTCACGTT, which sensor-assay potency score (higher = more potent) is on record?
**A.** -0.536

**Q.** Which sensor-assay potency score (higher = more potent) does the source give for TAACAGGTCCGGAGCATCCTGG here?
**A.** -1.03

**Q.** With AAAATTGGAAACGCTGTAGTGT as the sequence, how does the sensor-assay potency score (higher = more potent) read?
**A.** -0.189

**Q.** For TTAAAATTGGAAACGCTGTAGT, which sensor-assay potency score (higher = more potent) is on record?
**A.** 0.00998

**Q.** With TTGCTTCCTCTTAAAATTGGAA as the sequence, how does the sensor-assay potency score (higher = more potent) read?
**A.** -1.06

**Q.** Which sensor-assay potency score (higher = more potent) does the source give for TAGTGTTATTGAATACATTTGA here?
**A.** -0.549

**Q.** How did the sensor-assay potency score (higher = more potent) turn out when TTATTGAATACATTTGAAAATA was run?
**A.** -1.75

What follows are sequences tested against PROM2 in the same assay as above. Conditions: shRNA.

**Q.** TAGCTTGTTGGTATACTGGTTG was tested. Which sensor-assay potency score (higher = more potent) did it give?
**A.** -0.045

**Q.** With TTGGCTAGGACATCTGAGGTCT as the sequence, how does the sensor-assay potency score (higher = more potent) read?
**A.** 0.382

**Q.** With TAGGACATCTGAGGTCTCCAGC as the sequence, how does the sensor-assay potency score (higher = more potent) read?
**A.** -0.69

**Q.** With TCACACAGGATCACACGGCTGT as the sequence, how does the sensor-assay potency score (higher = more potent) read?
**A.** 0.353

**Q.** With TATTTGGAGGTCTTGACGGCAA as the sequence, how does the sensor-assay potency score (higher = more potent) read?
**A.** -0.214

**Q.** Which sensor-assay potency score (higher = more potent) does the source give for TTGTGCTCTGTCTTCACTCGTC here?
**A.** 0.345

**Q.** TTGAGCTGCAGGACTGTCCAGA was tested. Which sensor-assay potency score (higher = more potent) did it give?
**A.** -0.114

**Q.** Which sensor-assay potency score (higher = more potent) does the source give for TTCTCCTCCTGGACCATGCTGG here?
**A.** -0.874

**Q.** For TGTAGGTCTCGTATCTCTGCAC, which sensor-assay potency score (higher = more potent) is on record?
**A.** -0.146

**Q.** How did the sensor-assay potency score (higher = more potent) turn out when TTGGGGGACATCAGAGACCAGG was run?
**A.** -1.48

**Q.** TTGACGGCAAAGATGATGCTGG was tested. Which sensor-assay potency score (higher = more potent) did it give?
**A.** -0.136

**Q.** Which sensor-assay potency score (higher = more potent) does the source give for TTCAGCTCTTGCACCACGCTGG here?
**A.** -0.154

The sequences below were run against PRPS1 in the same assay as above. Conditions: shRNA.

**Q.** For TATCTTTCTTATCCTGCCGGGC, which sensor-assay potency score (higher = more potent) is on record?
**A.** -0.757

**Q.** Which sensor-assay potency score (higher = more potent) does the source give for TTGGTGACTACTACTGCCTCAA here?
**A.** -0.00628

**Q.** TATTGGTGACTACTACTGCCTC was tested. Which sensor-assay potency score (higher = more potent) did it give?
**A.** -1.03

**Q.** How did the sensor-assay potency score (higher = more potent) turn out when TTGTCATTGATTTCGCCACAAC was run?
**A.** -1.49

**Q.** TAATATGATCTGCACCTGCTAC was tested. Which sensor-assay potency score (higher = more potent) did it give?
**A.** -0.935

**Q.** TAAATTGTCATTGATTTCGCCA was tested. Which sensor-assay potency score (higher = more potent) did it give?
**A.** -0.0544

**Q.** For TTATCTTTCTTATCCTGCCGGG, which sensor-assay potency score (higher = more potent) is on record?
**A.** 0.175

**Q.** Which sensor-assay potency score (higher = more potent) does the source give for TCACTCTCTTAGCTCCACCAGC here?
**A.** -0.945

**Q.** How did the sensor-assay potency score (higher = more potent) turn out when TTTGCAACAAGCTTGGCTGAGA was run?
**A.** -0.163

**Q.** Which sensor-assay potency score (higher = more potent) does the source give for TCAGGTGAGACAATAGTGCAGT here?
**A.** 0.663

**Q.** For TACACTTTCACCAATTTCCACA, which sensor-assay potency score (higher = more potent) is on record?
**A.** -0.758

**Q.** Which sensor-assay potency score (higher = more potent) does the source give for TGATAATATGATCTGCACCTGC here?
**A.** -0.404

Each sequence was assayed against PRPS2 in the same assay as above. Conditions: shRNA.

**Q.** Which sensor-assay potency score (higher = more potent) does the source give for TATTTATTCTGGAAATAGCTGG here?
**A.** -0.496

**Q.** With TATACTTGAAAGTTGTCGCCTC as the sequence, how does the sensor-assay potency score (higher = more potent) read?
**A.** 0.742

**Q.** ATGACCTGAATCTTGGTGCAGT was tested. Which sensor-assay potency score (higher = more potent) did it give?
**A.** -0.901

**Q.** With TTAGCATATACAAAGATCTGAT as the sequence, how does the sensor-assay potency score (higher = more potent) read?
**A.** -0.612

**Q.** Which sensor-assay potency score (higher = more potent) does the source give for TTTCATTTTGTCCTCTTGCGGA here?
**A.** -0.379

**Q.** Which sensor-assay potency score (higher = more potent) does the source give for TTCATTTTGTCCTCTTGCGGAA here?
**A.** -0.733

**Q.** TTGTCGTTAATTTCCCCGCAGC was tested. Which sensor-assay potency score (higher = more potent) did it give?
**A.** -0.905

**Q.** How did the sensor-assay potency score (higher = more potent) turn out when TGGTTGCTGAACTTCTTCGTGA was run?
**A.** -1.01

**Q.** For TGTCCTTTTTATCTTGTCGGGC, which sensor-assay potency score (higher = more potent) is on record?
**A.** -0.556
